Source: ChEMBL document CHEMBL3988442, “University of Dundee, Small-Polar-MMV Screening Library” (2021)
For part of these data: Measured potencies and affinities stand elsewhere.

What was measured:
Design in all cases: scale not given: direction of the effect not stated beside the values
[1] = target: Protein translocase subunit SecA (Escherichia coli (strain K12)) (UniProt P10408); experiment: Assay to Identify E. coli SecA ATPase Inhibitors; format: functional; conditions: 30 µM
[2] = target: T1, Ubiquitin-activating enzyme e1, putative (Leishmania donovani (strain BPK282A1)) (UniProt E9BSI1); experiment: Leishmania donovani Ubiquitin Activating Enzyme (LdE1); format: functional; conditions: 30 µM
T1 sequence (whole entry): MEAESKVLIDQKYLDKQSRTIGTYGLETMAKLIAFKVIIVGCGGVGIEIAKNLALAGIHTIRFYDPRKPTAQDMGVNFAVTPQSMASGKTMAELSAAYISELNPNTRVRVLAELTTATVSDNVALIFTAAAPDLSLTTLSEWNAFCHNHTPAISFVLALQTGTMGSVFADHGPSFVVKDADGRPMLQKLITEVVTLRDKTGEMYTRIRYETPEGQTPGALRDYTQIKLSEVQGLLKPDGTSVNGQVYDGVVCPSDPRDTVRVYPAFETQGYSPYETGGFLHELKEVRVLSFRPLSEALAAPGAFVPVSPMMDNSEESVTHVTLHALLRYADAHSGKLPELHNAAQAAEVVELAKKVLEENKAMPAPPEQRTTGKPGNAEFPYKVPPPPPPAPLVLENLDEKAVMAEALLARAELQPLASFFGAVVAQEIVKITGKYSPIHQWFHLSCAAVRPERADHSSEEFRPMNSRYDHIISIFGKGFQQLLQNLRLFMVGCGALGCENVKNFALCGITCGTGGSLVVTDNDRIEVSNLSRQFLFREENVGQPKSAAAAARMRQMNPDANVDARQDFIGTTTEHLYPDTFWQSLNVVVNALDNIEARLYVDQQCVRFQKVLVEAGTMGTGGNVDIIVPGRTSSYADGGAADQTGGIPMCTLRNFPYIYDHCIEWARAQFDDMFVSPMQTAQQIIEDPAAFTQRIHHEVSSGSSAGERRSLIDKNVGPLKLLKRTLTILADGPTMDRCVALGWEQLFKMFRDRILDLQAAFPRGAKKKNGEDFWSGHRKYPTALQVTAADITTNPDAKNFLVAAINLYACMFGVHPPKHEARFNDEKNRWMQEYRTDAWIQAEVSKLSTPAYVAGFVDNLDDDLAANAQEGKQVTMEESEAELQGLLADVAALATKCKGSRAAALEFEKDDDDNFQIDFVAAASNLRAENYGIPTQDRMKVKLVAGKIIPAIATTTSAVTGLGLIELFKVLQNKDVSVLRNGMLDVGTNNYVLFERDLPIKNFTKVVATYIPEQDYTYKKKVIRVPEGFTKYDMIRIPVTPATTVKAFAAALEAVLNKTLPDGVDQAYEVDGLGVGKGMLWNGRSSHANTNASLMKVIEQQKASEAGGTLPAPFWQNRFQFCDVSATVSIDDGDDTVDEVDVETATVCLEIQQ

[3] = target: AMP-activated protein kinase, AMPK (Homo sapiens) (UniProt P54646+O43741+P54619+Q9UGJ0+Q9Y478+Q13131+Q9UGI9); experiment: AMP-dependent Kinase enzyme assay. An in vitro enzyme assay that detects ADP turnover that is directly proportional to AMPK activity. This uses naive AMPK that is activated during the assay with MK-8722; format: functional; conditions: 30 µM
[4] = target: Sialic acid-binding Ig-like lectin 9 (Homo sapiens) (UniProt Q9Y336); experiment: Hs-Siglec9 ALPHAscreen SOP 20170721; conditions: 10 µM
Chain of Sialic acid-binding Ig-like lectin 9 (Homo sapiens) (Q9Y336 whole entry): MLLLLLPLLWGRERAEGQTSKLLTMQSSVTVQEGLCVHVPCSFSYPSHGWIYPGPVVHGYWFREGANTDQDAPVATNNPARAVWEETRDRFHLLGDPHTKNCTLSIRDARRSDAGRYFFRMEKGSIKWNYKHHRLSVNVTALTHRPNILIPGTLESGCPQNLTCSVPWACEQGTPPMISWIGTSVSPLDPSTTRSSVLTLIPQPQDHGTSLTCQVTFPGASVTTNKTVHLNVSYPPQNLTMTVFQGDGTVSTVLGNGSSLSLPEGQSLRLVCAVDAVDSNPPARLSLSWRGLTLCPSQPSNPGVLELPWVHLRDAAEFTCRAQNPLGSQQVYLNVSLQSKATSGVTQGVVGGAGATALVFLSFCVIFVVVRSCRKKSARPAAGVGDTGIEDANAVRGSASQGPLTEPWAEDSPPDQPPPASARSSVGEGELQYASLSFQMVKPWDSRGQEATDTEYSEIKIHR

[5] = system: Trypanosoma cruzi; experiment: Trypanosoma cruzi phosphomannomutase and mannose-1-phosphate guanylyltransferase assay; format: functional; conditions: 10 µM
[6] = target: T2, Arginase-2, mitochondrial (Homo sapiens) (UniProt P78540); experiment: in vitro enzyme assay to detect the production of urea directly proportional to the activity of Arginase II; format: functional; conditions: 33.3 µM; also: in the data most compounds retested in dose-response had high values
T2 sequence (whole entry): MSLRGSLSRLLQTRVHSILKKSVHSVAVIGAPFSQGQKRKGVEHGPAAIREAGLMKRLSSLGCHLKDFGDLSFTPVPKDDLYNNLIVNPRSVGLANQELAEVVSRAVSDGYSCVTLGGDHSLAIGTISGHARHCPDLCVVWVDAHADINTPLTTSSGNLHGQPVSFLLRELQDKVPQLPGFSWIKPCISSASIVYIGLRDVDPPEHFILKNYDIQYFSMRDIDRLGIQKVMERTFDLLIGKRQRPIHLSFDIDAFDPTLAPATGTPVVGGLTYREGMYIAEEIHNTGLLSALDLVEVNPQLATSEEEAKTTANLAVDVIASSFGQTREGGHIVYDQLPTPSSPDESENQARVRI

[7] = target: T3, Proteasome subunit beta (Trypanosoma cruzi) (UniProt O96673); experiment: Trypanosoma cruzi proteasome chymotrypsin-like activity (TcProtChymo) assay.; also: in the data most compounds retested in dose-response had high values; format: functional; conditions: 9.37 µM
T3 sequence (whole entry): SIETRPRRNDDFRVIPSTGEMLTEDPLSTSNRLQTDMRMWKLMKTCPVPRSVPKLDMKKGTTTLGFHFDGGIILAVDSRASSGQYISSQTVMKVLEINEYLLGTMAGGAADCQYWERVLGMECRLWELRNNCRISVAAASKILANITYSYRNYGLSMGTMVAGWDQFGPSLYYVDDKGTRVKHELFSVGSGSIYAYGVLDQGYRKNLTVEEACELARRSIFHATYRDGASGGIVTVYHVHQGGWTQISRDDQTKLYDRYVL

[8] = species: Homo sapiens; experiment: To identify inhibition of the IFN signalling (Jak-Stat) pathway via expression of an eGFP reporter gene under the control of an IFN-stimulated response element (ISRE) containing MxA promoter.; format: functional; conditions: 30 µM
[9] = target: T4, Tyrosyl-tRNA synthetase, putative (Trypanosoma cruzi (strain CL Brener)) (UniProt Q4DSP6); experiment: Trypanosoma cruzi tyrosyl tRNA synthetase (TcYRS) _High Tyrosine SOP; format: functional; conditions: 30 µM; also: in the data most compounds retested in dose-response had high values
T4 sequence (whole entry): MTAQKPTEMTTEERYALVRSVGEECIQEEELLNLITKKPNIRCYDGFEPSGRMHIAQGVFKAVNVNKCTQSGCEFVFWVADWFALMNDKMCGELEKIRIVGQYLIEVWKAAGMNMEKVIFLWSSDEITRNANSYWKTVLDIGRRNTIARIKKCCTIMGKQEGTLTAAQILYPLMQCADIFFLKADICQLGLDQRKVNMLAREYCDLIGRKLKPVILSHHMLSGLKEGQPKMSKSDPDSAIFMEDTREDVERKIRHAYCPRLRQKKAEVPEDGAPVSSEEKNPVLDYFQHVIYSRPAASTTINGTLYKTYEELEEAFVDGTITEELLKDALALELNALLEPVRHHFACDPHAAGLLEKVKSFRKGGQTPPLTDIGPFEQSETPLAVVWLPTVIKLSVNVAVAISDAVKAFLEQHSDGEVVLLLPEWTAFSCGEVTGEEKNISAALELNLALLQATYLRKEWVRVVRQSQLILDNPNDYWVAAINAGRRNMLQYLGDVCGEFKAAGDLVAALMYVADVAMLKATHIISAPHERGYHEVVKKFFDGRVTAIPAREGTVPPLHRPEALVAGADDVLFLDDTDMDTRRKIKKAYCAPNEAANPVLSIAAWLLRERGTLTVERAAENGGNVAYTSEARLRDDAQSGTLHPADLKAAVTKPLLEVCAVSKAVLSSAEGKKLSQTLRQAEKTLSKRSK

[10] = target: T4, Tyrosyl-tRNA synthetase, putative (Trypanosoma cruzi (strain CL Brener)); experiment: Trypanosoma cruzi tyrosyl tRNA synthetase (TcYRS) SOP; format: functional; conditions: 30 µM
[11] = target: Chromo domain-containing protein 1 (Saccharomyces cerevisiae (strain ATCC 204508 / S288c) (Baker's yeast)) (UniProt P32657); experiment: ScCHD-1 Enzyme Inhibition Assay; format: functional; conditions: 30 µM; also: in the data most compounds retested in dose-response had high values
Chain of Chromo domain-containing protein 1 (Saccharomyces cerevisiae (strain ATCC 204508 / S288c) (Baker's yeast)) (P32657 whole entry, the tested form may be a part): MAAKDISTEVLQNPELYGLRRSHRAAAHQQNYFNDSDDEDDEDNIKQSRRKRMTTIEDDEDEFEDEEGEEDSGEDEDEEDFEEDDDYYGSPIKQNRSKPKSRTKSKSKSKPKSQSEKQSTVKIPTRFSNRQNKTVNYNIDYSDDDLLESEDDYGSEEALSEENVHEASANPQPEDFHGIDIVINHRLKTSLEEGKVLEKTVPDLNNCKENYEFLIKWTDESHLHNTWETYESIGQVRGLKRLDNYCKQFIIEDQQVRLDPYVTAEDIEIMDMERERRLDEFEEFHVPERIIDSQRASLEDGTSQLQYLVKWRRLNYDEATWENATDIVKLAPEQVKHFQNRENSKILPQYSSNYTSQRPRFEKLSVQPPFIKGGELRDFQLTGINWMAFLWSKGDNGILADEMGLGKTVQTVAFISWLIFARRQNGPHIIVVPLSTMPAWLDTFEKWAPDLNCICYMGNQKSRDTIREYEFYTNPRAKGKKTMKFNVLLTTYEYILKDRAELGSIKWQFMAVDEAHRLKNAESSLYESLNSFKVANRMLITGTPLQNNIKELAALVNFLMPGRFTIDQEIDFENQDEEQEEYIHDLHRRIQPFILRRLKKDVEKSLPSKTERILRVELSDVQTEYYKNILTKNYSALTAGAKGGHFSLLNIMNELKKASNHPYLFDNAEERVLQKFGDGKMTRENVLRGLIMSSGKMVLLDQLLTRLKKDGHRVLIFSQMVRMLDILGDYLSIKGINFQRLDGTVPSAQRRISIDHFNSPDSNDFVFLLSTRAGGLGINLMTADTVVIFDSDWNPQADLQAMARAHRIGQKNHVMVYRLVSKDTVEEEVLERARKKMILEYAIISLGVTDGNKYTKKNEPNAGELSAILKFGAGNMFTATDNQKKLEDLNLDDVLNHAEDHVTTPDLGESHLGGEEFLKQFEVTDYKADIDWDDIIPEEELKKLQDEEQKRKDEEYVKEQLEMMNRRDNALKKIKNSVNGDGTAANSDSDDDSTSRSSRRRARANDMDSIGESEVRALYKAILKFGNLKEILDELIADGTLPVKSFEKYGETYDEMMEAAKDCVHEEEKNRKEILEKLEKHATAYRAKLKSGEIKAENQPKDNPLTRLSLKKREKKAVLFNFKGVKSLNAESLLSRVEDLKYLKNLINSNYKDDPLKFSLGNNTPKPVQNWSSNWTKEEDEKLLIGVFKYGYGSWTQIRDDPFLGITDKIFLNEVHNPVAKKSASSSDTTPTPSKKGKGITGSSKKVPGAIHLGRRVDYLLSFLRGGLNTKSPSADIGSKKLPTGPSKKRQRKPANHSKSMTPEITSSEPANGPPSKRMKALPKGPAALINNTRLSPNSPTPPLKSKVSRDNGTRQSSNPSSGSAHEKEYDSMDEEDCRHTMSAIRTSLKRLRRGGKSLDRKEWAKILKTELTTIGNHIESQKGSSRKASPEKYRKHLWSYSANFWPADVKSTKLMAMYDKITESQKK

Chain of Protein translocase subunit SecA (Escherichia coli (strain K12)) (P10408 whole entry): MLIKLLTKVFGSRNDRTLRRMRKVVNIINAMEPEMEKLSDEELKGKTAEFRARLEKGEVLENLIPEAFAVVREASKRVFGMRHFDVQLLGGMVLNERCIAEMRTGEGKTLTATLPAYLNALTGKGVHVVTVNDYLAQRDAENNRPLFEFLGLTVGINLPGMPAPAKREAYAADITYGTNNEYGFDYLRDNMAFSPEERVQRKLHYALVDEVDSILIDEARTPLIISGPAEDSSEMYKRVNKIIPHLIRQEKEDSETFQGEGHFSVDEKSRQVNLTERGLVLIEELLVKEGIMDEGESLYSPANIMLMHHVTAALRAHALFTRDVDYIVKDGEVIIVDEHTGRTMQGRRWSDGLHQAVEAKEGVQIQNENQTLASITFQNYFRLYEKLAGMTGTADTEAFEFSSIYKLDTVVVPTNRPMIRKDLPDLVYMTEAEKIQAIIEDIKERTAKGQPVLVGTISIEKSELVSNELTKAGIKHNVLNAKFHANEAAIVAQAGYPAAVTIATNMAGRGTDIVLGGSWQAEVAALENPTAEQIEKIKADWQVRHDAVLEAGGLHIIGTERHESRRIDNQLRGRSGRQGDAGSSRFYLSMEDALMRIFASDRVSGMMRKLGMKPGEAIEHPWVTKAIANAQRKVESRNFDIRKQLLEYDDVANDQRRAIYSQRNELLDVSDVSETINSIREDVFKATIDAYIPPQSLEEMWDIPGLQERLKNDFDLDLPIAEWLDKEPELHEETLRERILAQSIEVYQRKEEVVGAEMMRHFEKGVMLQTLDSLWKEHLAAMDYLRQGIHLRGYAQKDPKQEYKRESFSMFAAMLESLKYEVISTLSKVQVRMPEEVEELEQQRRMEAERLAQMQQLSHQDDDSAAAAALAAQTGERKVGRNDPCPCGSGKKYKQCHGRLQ

Row | SMILES | Percent Effect [1] | Percent Effect [2] | Percent Effect [3] | Percent Effect [4] | Percent Effect [5] | Percent Effect [6] | Percent Effect [7] | Percent Effect [8] | Percent Effect [9] | Percent Effect [10] | Percent Effect [11]
1 | COc1cccn(CC(=O)N(C)Cc2ccoc2)c1=O | -7% | -5.48% | -5.18% | 30.6% | 1.59% | 0.399% | 2.48% | -11% | 2.08% | 3.7% | 1.52%
2 | CNc1cc(C2CCCN2Cc2ccccc2C(=O)O)ccn1 (stereo unspecified) | -4.24% | -6.76% | 3.65% | -0.354% | -1.19% | -0.696% | 7.33% | 7.54% | 8.6% | 11.7% | -11.7%
3 | O=C(CSc1ccc2c(c1)OCCO2)NS(=O)(=O)C1CCCCC1 | -2.58% | -1.39% | 3.64% | -7.65% | -6.71% | 3.09% | 11.4% | 9.49% | -1.05% | -5.13% | -0.962%
4 | CC(C)c1nn(C)c(N(C)C)c1CNCC(O)c1ccccc1F (stereo unspecified) | -3.41% | 18.2% | -14.7% | 3.26% | 0.562% | -1.07% | 4.39% | 10.4% | 6.8% | 7.32% | -8.47%
5 | Cn1cc(C(=O)CC2CCCN2C(=O)c2cncc3ccccc23)cn1 (stereo unspecified) | -2.2% | 6.33% | -4.89% | 2.04% | 0.718% | 4.95% | 5.66% | 14.6% | 5.21% | 12.7% | -15%
6 | CC(C)c1nc2c(n1C)CCN(CC(=O)Nc1ccc(Cl)cn1)C2 | -1.64% | 15.6% | 1.07% | 6.83% | 0.686% | -2.32% | 19.8% | 6.83% | 4.76% | 21.2% | -21.7%
7 | c1sc(C2CCCC2)nc1CN1CCn2c(nnc2C2CC2)C1 | -6.12% | 5.41% | 0.718% | -3.09% | -2.14% | -0.554% | 10.4% | 37.1% | 10.9% | 15.8% | -4.21%
8 | CCN1CC(C(=O)NC(C)(C)CNC(=O)OC(C)(C)C)CC1=O (stereo unspecified) | -5.66% | 8.11% | -1.21% | 20.7% | -1.66% | 4.22% | 7.47% | -16.6% | 4.3% | 8.64% | -4.86%
9 | CC(C)NS(=O)(=O)c1cc(C(=O)O)cc(-c2ccccc2CN(C)C)c1 | -5.51% | 0% | -1.94% | -2.62% | -6.16% | 4.22% | 3% | 1.46% | 1.07% | 3.7% | -3.44%
10 | COc1cccc(CN2CCN(C(=O)CN3CCOCC3)CC2)n1 | 0.629% | -10.5% | -3.06% | 3.57% | 4.76% | 3.6% | 4.99% | 7.19% | 2.46% | 6.17% | 2.89%
11 | CNC(=O)C(NC(=O)c1nccn2ccnc12)c1ccc(F)c(F)c1 (stereo unspecified) | -5.39% | 13.5% | -2.95% | 5.66% | 5.27% | 16.2% | 19% | -10.6% | 5.94% | 15.8% | 23.6%
12 | Cc1cc2cc(C(=O)N[C@@H]3CC[C@@H](N4CCOCC4)[C@@H]3O)ccc2o1 | 1.28% | 17.6% | 5.33% | -5.41% | 2.57% | -0.232% | 13.4% | 29.4% | 5.38% | 3.9% | -10.2%
13 | Cc1ccc(C(=O)N2CC[C@@H]3[C@H]2CCC(=O)N3c2ccccc2)o1 | -2.77% | 2.67% | 14% | -0.294% | 0.591% | 0.233% | -2.03% | 12.1% | 7.45% | 11.5% | 1.89%
14 | O=C(c1n[nH]c2ccccc12)N1CCCC1c1noc(C2CC2)n1 (stereo unspecified) | -4.36% | 7.59% | -0.141% | 0.249% | 8.4% | 5.32% | 1.39% | -4.43% | 4.43% | 13.9% | -5.81%
15 | O=C(NCCO)Nc1cccc(Cl)c1SC(F)F | -7.96% | -1.39% | 0.408% | 20.6% | -3.01% | 0.883% | 13.9% | 28.9% | -5.26% | -15.4% | -1.91%
16 | Cn1ccnc1CN1CCN(CC(O)c2ccco2)CC1 (stereo unspecified) | -7.57% | 18.2% | -3.75% | -8.89% | -1.86% | -0.632% | 17.4% | 16.1% | 6.67% | 7.06% | -4.92%
17 | OCCC1CN(C2CCC2)CCN1C1CCCC1 (stereo unspecified) | -3.14% | -1.39% | -6.25% | -1.98% | 7.87% | -1.77% | 2.28% | -37% | 1.05% | 7.69% | 3.1%
18 | Cc1ccc(C(=O)N2CCN(CCCSCC#N)CC2)o1 | -3.54% | -5.48% | 1.04% | 10.8% | 1.98% | -2.4% | 6.42% | 18.1% | 4.17% | 11.1% | 0.208%
19 | O=C(c1cnco1)N1C[C@@H]2CC[C@H](Oc3ccccc3F)[C@@H]2C1 | -8.63% | -6.76% | 3.39% | -7.43% | -3.16% | -2.09% | 3.74% | 25.5% | -4.3% | -9.09% | -6.6%
20 | O=C(Cc1ccc(F)cc1)N1CCn2cc(Cn3cccn3)nc2C1 | -3.25% | 10.8% | 5.39% | -3.22% | -1.66% | 6.69% | 8.12% | -1.16% | 5.41% | 20.5% | 0.365%
21 | Cc1cnc(CN(Cc2ccccc2)CC(O)c2cccs2)cn1 (stereo unspecified) | 0.271% | 5.41% | -2.24% | 20.3% | 6.35% | 41.9% | 0.772% | 5.39% | -3.23% | 6.17% | -11.6%
